High-throughput results: PubChem BioAssay, several laboratories
Sampled rows, rich in hits. Any-hit rate of the full collection: about 27%.
sEH activator: activators of human soluble epoxide hydrolase; activation, % at 2 µM; P34913; purified human sEH enzymatic activity, activator screen; AID 717; actives 0.04% (n = 91,000); in the data active means activation above about 37%
CYP2C9 activ: CYP2C9 (human) activation; AID 1024; recombinant CYP2C9, luciferin-H conversion, luminescence; hits give high values; factor 1 = untreated enzyme, 0 = blocked; actives 1.4% (n = 96,000); activation factor at 5 µM;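 active means activation factor of 2 or more for CYP2C9 at a 5 µM dose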;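 further: 0 = sulfaphenazole-blocked wells and 1 = vehicle-only wells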
Target sequence (P11712 whole entry, looked up): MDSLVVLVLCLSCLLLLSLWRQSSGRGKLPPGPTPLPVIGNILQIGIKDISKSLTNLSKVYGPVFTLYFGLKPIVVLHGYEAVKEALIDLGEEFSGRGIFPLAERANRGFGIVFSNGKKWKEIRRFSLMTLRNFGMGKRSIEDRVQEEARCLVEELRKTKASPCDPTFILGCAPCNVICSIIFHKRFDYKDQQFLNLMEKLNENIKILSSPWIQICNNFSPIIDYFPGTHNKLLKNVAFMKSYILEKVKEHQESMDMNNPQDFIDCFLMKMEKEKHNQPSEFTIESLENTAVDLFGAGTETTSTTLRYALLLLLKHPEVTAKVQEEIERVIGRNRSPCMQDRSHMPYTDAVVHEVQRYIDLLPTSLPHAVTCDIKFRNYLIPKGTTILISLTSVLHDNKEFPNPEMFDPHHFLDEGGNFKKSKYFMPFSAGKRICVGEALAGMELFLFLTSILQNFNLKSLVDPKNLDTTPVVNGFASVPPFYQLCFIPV
CYP2C19 activ: increases human CYP2C19 enzyme activity | P33261 | recombinant CYP2C19, luciferin-H EGE luminescence; hits give high values; 0 = fully inhibited enzyme, 1 = untreated enzyme | activation factor at 5 µM | 96,000 tested, under 10 active | AID 1025;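 active means activation factor of at least 2 at 5 µM in the primary screen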;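 further: 0 = wells with 2.5 mM tranylcypromine and 1 = vehicle-only wells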
CYP2C9 inhib: inhibitors of human CYP2C9. CYP2C9 Supersomes, luciferin-H conversion, luminescence. inhibition, % at 5 µM. actives 20% (n = 96,000);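 active means blocking of liver enzyme CYP2C9 beyond about 50% at 5 µM, limit read from the data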
sEH inhibitor: inhibitors of human soluble epoxide hydrolase. actives 0.34% (n = 91,000). AID 707. recombinant human sEH enzymatic activity assay. P34913. inhibition, % at 2 µM; in the data active means inhibition above about 80%
CYP2C19 inhib: blocks human cytochrome P450 2C19; actives 21% (n = 96,000); CYP2C19 Supersomes, luciferin-H EGE luminescence, 30 min; P33261; inhibition, % at 5 µM;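 active means CYP2C19 inhibition above a set limit at 5 µM in the primary screen, cut at about 50% in these data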;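 further: plate controls were negative control wells for no effect and 2.5 mM tranylcypromine positive control for full effect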
Starred values were filed as active, the others as inactive; . = no result given; ! = not confirmed by another sample.

SMILES | sEH activator | CYP2C9 activ | CYP2C19 activ | CYP2C9 inhib | sEH inhibitor | CYP2C19 inhib
O=C(CCn1c(=O)[nH]c2ccsc2c1=O)N1CCN(c2cccc(Cl)c2)CC1 | . | 0.3 | 0.6 | 71* | . | 38
CSCCC(NC(=O)C1CC1)c1nc2ccccc2[nH]1 (stereo not drawn) | 7 | 0.9 | 0.9 | 6 | -9 | 13
COc1ccc2nc(NC(C)=O)sc2c1 | 12 | 1 | 1 | -1 | -13 | 4
c1ccc(-c2nnc3ccc(N4CCC5(CC4)OCCO5)nn23)cc1 | -2 | 0.5 | 0.9 | 48 | 0 | 10
COCCN(CC(=O)Nc1cccc(C)c1)S(=O)(=O)c1ccc(S(=O)(=O)N2CCCC2)cc1 | -5 | 0.4 | 1 | 61* | 5 | -2
CCCCNc1ccccc1C(=O)OCC(=O)Nc1ccc(S(N)(=O)=O)cc1 | -21 | 0.1 | 0.8 | 86* | 23 | 23
CN(C)C(=O)CSc1nnc(CCNC(=O)OC(C)(C)C)o1 | -8 | 1.1 | 0.9 | -6 | 8 | 11
COC(=O)c1[nH]c2ccc(Cl)cc2c1NC(=O)C1CC1 | . | 0.9 | 1 | 6 | . | -1
CCOc1ccc(C(=O)N2CCN(c3cccc(C)c3C)CC2)cc1 | 14 | 0.7 | 0.8 | 27 | -16 | 19
COc1cc(C2/C(=C(\O)c3cc(C)ccc3C)C(=O)C(=O)N2CCN(C)C)ccc1O (stereo not drawn) | . | 1 | 0.8 | -3 | . | 16
COc1ccc(/C=C2\SC(=NCc3ccccc3)N(Cc3ccccc3)C2=O)cc1OC | 4 | 0.8 | 0.3 | 22 | -1 | 72*
O=C(CSc1cn(CCNC(=O)c2cccs2)c2ccccc12)NCC1CCCO1 (stereo not drawn) | . | 0.2 | 0.7 | 81* | . | 34
CC(C)NC(=O)CSc1nncn1-c1ccccc1 | . | 1.1 | 1.1 | -7 | . | -7
COc1ccc(C(=O)NC2CCCCC2)cc1S(=O)(=O)N1CCCC1 | 10 | 0.5 | 0.7 | 53* | -11 | 31
O=C(Nc1ccncc1)Nc1ccc(F)cc1F | -10 | 0.2 | 0 | 83* | 10 | 97*
CC(CCc1ccccc1)NC(=O)C1CCCN(c2nnc(-n3cccc3)s2)C1 (stereo not drawn) | -25 | . | . | . | 25 | .
O=C(NCc1cn2ccccc2n1)c1ccc2c(c1)OCO2 | -6 | 0.9 | 1 | 11 | 5 | 2
Cc1cc(C)c2c(c1)NC(=O)C2(O)CC(=O)c1cccs1 (stereo not drawn) | 1 | 1.3 | 0.5 | -32 | 0 | 54*
Cn1c(=O)oc2cc(S(=O)(=O)NCC3CCCO3)ccc21 (stereo not drawn) | -9 | . | . | . | 13 | .
COc1ccc2c(c1)c(=O)cc(-c1ccccc1)n2C | -3 | . | . | . | 3 | .
Cn1c(=O)c2c(nc(SCc3nn[nH]n3)n2Cc2ccccc2F)n(C)c1=O | 0 | . | . | . | 5 | .
COc1cccc(NS(=O)(=O)CC23CCC(CC2=O)C3(C)C)c1 (stereo not drawn) | -8 | 0.9 | 0.4 | 6 | 11 | 59*
CC(C)(C)NC(=O)CSc1nc2ccccc2n1-c1ccccc1 | 16 | 0 | 0 | 100* | -18 | 99*
CCN(c1cccc(C)c1)c1nc2ccsc2c(=O)s1 | -11 | 0.1 | 0.3 | 87* | 9 | 65*
O=C(CCN1CCCCC1)Nc1cccc(Cl)c1 | 10 | 1.1 | 1 | -7 | -11 | 2
SMILES | sEH activator | CYP2C9 activ | CYP2C19 activ | CYP2C9 inhib | sEH inhibitor | CYP2C19 inhib
Cc1nnc(Nc2ccc3c(c2)ncn3C)c2ccccc12 | -4 | 0.7 | 0.2 | 34 | 2 | 83*
COc1ccc(CN(C(=O)Cc2c[nH]c3ccccc23)C(C(=O)NC2CCCCC2)c2ccc(C)o2)cc1 (stereo not drawn) | -8 | 0.1 | 0.1 | 94* | 12 | 93*
CCOC(=O)N1CCN(C(=O)CN(c2cccc(OC)c2)S(C)(=O)=O)CC1 | -3 | 0.9 | 0.8 | 12 | 4 | 20
CC1(C)N=C(c2cccs2)C(C)(C)N1O | 11 | 0.9 | 0.9 | 8 | -8 | 6
COc1cc(C2c3c(oc4ccccc4c3=O)C(=O)N2Cc2ccco2)ccc1O (stereo not drawn) | 10 | 0.6 | 0.6 | 42 | -6 | 37
COc1cc2c(cc1OC)C(C(=O)NC1CC1)C1c3ccccc3CCN1C2=O (stereo not drawn) | 1 | . | . | . | -1 | .
CC(C)(C)C(=O)Nc1nc(=S)ss1 | 12 | 0.1 | 0.7 | 92* | -12 | 33
C/C(=N\S(=O)(=O)c1ccc(C)cc1)N1CCN(S(=O)(=O)c2ccccc2)C1C(C)C (stereo not drawn) | -30 | 2.4* | 0.2 | -136 | 31 | 78*
Cc1ccc(C(=O)N2c3ccc(F)cc3CCC2C)o1 (stereo not drawn) | . | 0.7 | 0.5 | 27 | . | 53*
CCOC(=O)CSc1cc(CSc2ccccc2)nc(-c2ccccc2)n1 | -6 | 0.7 | 0.4 | 30 | 7 | 57*
CCc1ccccc1NC(=O)N[C@@H](C)C(=O)OC | -27 | 1 | 0.9 | 3 | 25 | 7
Cc1ccccc1Nc1nnc(SCC(=O)NC(=O)NCc2ccco2)s1 | . | 0.5 | 0.6 | 45 | . | 40
COc1ccc(Nc2nccc(OC)c2C#N)cc1 | 12 | 1 | 1.1 | 3 | -13 | -9
c1ccc(-n2ncc3c(N4CCN(CCOc5cccc6ccccc56)CC4)ncnc32)cc1 | 12 | 0.2 | 0.5 | 76* | -11 | 48
CCc1ccc(N(CC(=O)Nc2ccc(OC)cc2OC)S(C)(=O)=O)cc1 | . | 0 | 0.1 | 97* | . | 88*
CCSc1nnc(NC(=O)C2CC=CCC2C(=O)O)s1 (stereo not drawn) | 5 | 0.2 | 1 | 79* | -3 | 0
C/C(N)=C(/C#N)C(=O)COC(=O)CC1CCCC1 | 0 | 0.6 | 0.1 | 41 | -1 | 88*
Nc1ccccc1-c1nnc(SCc2ccccc2Cl)[nH]c1=O | -5 | 0.1 | 0.6 | 88* | 7 | 43
CSc1ccccc1NC(=O)c1cccs1 | -3 | 1 | 0.9 | 4 | 3 | 8
Cc1nc(CC(=O)c2c(C)cc(O)cc2O)cs1 | . | 0.6 | 0.7 | 42 | . | 35
CCOC(=O)/C(=N\Nc1ccc(OC)cc1)c1csc(Nc2ccccc2)n1 | 1 | 0.6 | 0.9 | 44 | -2 | 11
O=C(NC1CCCc2ccccc21)C1CCC(CNc2c(N3CCOCC3)c(=O)c2=O)CC1 (stereo not drawn) | . | 1.1 | 1.2 | -5 | . | -18
Cc1ccc(S(=O)(=O)C(CCC(=O)c2ccc(Cl)cc2)C(N)=O)cc1 (stereo not drawn) | 4 | 1.6 | 1.1 | -63 | -7 | -8
CCCNC(=S)NC1CC2CCC(C1)N2Cc1ccccc1 (stereo not drawn) | 10 | 1 | 0.8 | -2 | -10 | 18
COC(=O)c1ccccc1NC=C1C(=O)OC2(CCCCC2)OC1=O | . | 0.7 | 1 | 25 | . | 4
N#C/C(=C\c1cc([N+](=O)[O-])c(N2CCCCC2)cc1N1CCCCC1)c1nn(-c2ccccc2)c(N)c1C#N | 4 | 0 | 0.3 | 97* | -3 | 69*
